The results in this text go back to PubChem BioAssay AID602441 (National Center for Advancing Translational Sciences (NCATS), 2012).

The structures appear in SMILES notation. The whole screen tested about 1,300 compounds, of which fewer than 10 were called active. Inconclusive results (about 9%) are left out. Calls follow the shape of the dose curve; as a rule, active = well fitted curve in the direction sought with a large enough effect; inconclusive = small, poorly fitted or top-dose-only effect, or another doubt; inactive = no such curve, though single readings can be large or run the other way. Only a sample is shown.

This assay can be described thus: qHTS for antagonists of the Thyroid Stimulation Hormone Receptor: Hit Validation in Parental Cell Line. Also: 0% is about no effect. Particulars: parental HEK293 cells lacking TSHR, counter-screen; series mostly up to 56.9 µM; activity change, negative = inhibition: at the top concentration. The text has this:
The thyroid-stimulating hormone receptor (TSHR) is a member of the 7 trans-membrane-spanning receptor (7TMR) family of cell surface receptors. TSHR-mediated hyperthyroidism is important in thyroid pathology. The development of small molecule antagonists of TSHR may lead to therapeutic approaches for TSHR-mediated hyperthyroidism caused by constitutively activating mutations or stimulating auto-antibodies associated with Graves' disease. Graves' disease is the leading cause of hyperthyroidism and is caused by autoantibodies that stimulate TSHR (TsAbs) causing thyroid growth and unregulated overproduction of thyroid hormones and existing treatments have liabilities (agranulocytosis). In addition, TSHRs are known to be expressed in multiple extrathyroidal tissues including bone, brain, kidney, testis, fat and cells of the immune system but the role of the TSHR in these tissues is not clear. Therefore, TSHR antagonists/inverse agonists could be used as probes of extrathyroidal TSHR function. Finally, TSHR inverse agonists, which are a subclass of antagonists that inhibit agonist-independent (or basal or constitutive) TSHR signaling, could be used to inhibit TSH-independent signaling in patients with recurrent or metastatic thyroid cancer who are receiving thyroid hormone to suppress TSH.
In collaboration between scientist from the NCGC and the NIDDK, a miniaturized HTRF high-throughput screen was developed. It's a cell based assay, where an anti cAMP antibody contains a fluorescent cryptate tag (excitation 337 nm; emission 620 nm) and the acceptor is cAMP-d2 (excitation 620 nm; emission 665 nm). When antibody and cAMP-d2 interact and are excited by a 337 nm light, a FRET occurs resulting in emission at 665 nm. The assay is competition between cAMP-d2 and cAMP (from the cell lysate). The homogeneous protocol allows for one step dispense after stimulation that is automation friendly. This is a hit validation assay in a counterscreen using parental HEK 293 cells lines.
NIH Chemical Genomics Center [NCGC]
NIH Molecular Libraries Probe Centers Network [MLPCN]
Assay Provider: Marvin Gershengorn, NIDDK
An anti cAMP antibody contains a fluorescent cryptate tag (excitation 337 nm; emission 620 nm) and the acceptor is cAMP-d2 (excitation 620 nm; emission 665 nm). When antibody and cAMP-d2 interact and are excited by a 337 nm light, a FRET occurs resulting in emission at 665 nm. The assay is competition between cAMP-d2 and cAMP (from the cell lysate). The homogeneous protocol allows for one step dispense after stimulation that is automation friendly. This assay uses parental HEK-EM 293 cells
On the technique in general: In qHTS, concentration-response curves come from the screen itself.
Regarding `N#CC(C#N)=C1C=CC=CN1/C(=C\c1ccco1)C(=O)c1ccccc1`, the “activity change, negative = inhibition” value is -5.95% (inactive).

Consider `Cc1cc(=O)[nH]c(SCC(=O)Nc2ccc(Br)cc2)c1C#N`, for which the “activity change, negative = inhibition” value is -3.68% (inactive).

Consider `CCn1c(=NC(=O)CSC(C)=O)sc2ccccc21`, for which the “activity change, negative = inhibition” value is 0.315% (inactive).

For the molecule `COc1ccc2ccccc2c1/C=N/NC(=O)c1nnn(-c2nonc2N)c1C(C)C`, the “activity change, negative = inhibition” value is -4.51% (inactive).

Turning to `CN(C)S(=O)(=O)c1ccc(N2CCN(S(=O)(=O)c3ccc(F)cc3)CC2)c(Cl)c1`, the “activity change, negative = inhibition” value was 1.41% (inactive).

Turning to `O=C(NCCc1ccccc1)C(=O)NCC1OCCCN1S(=O)(=O)c1cc(F)ccc1F` (stereo unspecified), the “activity change, negative = inhibition” value was 2.75% (inactive).

As to `COc1ccc(S(=O)(=O)n2cnc3ccccc32)c(C)c1`, the “activity change, negative = inhibition” value is 0.374% (inactive).

As to `N#C/C(=C\c1ccc(Oc2ccc(C(F)(F)F)cc2[N+](=O)[O-])cc1)c1nc2ccccc2[nH]1`, the “activity change, negative = inhibition” value was -3.12% (inactive).

Turning to `Cc1nc2ccc(Nc3nc4cc(S(=O)(=O)N5CCOCC5)ccc4o3)cc2s1`, the “activity change, negative = inhibition” value is -7.93% (inactive).

As to `CCSC1=NSC2=NC(=O)/C(=C\c3coc4ccccc4c3=O)C(=N)N12`, the “activity change, negative = inhibition” value was -4.42% (inactive).

Turning to `CCOc1ccc(-c2csc(/C(C#N)=C\c3ccc(O)c([N+](=O)[O-])c3)n2)cc1`, the “activity change, negative = inhibition” value was -9.37% (inactive).

Take `COc1ccccc1NS(=O)(=O)c1cc(NC(=O)c2ccc3c(c2)OCCO3)ccc1C`: the “activity change, negative = inhibition” value is -1.4% (inactive).

`CCCCCC/C(C)=C1/SC(=S)NC1=O`: the “activity change, negative = inhibition” value is -0.358% (inactive).

Take `COC(=O)c1ccc(COc2cc(O)c3c(c2)OC(C)(C)CC3=O)cc1`: the “activity change, negative = inhibition” value was -0.0715% (inactive).

For `COc1ccc(Cn2nnnc2C(C(C)C)N2CCN(c3ccccc3OC)CC2)cc1` (stereo unspecified), the “activity change, negative = inhibition” value was -3.62% (inactive).

As to `COc1ccc(-c2c(C(F)(F)F)[nH]n3c(=O)cc(-c4ccccc4)nc23)cc1`, the “activity change, negative = inhibition” value was -6.45% (inactive).

Regarding `Cc1ccc(C2=NS(=O)(=O)N(C)C(C(=O)NCc3ccc(F)cc3)=C2)cc1`, the “activity change, negative = inhibition” value was 2.08% (inactive).

As for `Cc1cc(NC(=O)c2cc(-c3ccco3)on2)nn1Cc1ccc(Cl)cc1`, the “activity change, negative = inhibition” value was -4.6% (inactive).

Regarding `CCN(CC)S(=O)(=O)c1cccc(NC(=O)CNc2cccc(S(=O)(=O)N3CCOCC3)c2)c1`, the “activity change, negative = inhibition” value is 0.271% (inactive).

Take `CCCc1ccc(-c2c(C)sc(NC(=O)c3ccnn3C)c2C#N)cc1`: the “activity change, negative = inhibition” value was -6.47% (inactive).

Take `N#C/C(=C(/O)COC(=O)c1ccc(C#N)cc1)c1nc2ccccc2s1`: the “activity change, negative = inhibition” value was -2.37% (inactive).

Regarding `Cc1ccc(OC(F)F)c(NC(=O)Nc2cccc(C(F)(F)F)c2)c1`, the “activity change, negative = inhibition” value is -4.88% (inactive).

Turning to `Cc1ccc(-c2csc(NC(=O)c3ccc4c(=O)n5c(nc4c3)CCCCC5)n2)cc1`, the “activity change, negative = inhibition” value was -9.13% (inactive).

As to `Cc1ccc(CN2CCc3c(OCc4ccc(F)cc4)cccc3C2=O)cc1`, the “activity change, negative = inhibition” value was -2.57% (inactive).

Consider `Cc1ccc(-c2csc(N(CCO)CCCn3c(C(F)(F)F)nc4ccccc43)n2)cc1`, for which the “activity change, negative = inhibition” value was -1.09% (inactive).

For the molecule `O=C(O)c1nn(CC(=O)N2CCN(c3ncc(C(F)(F)F)cc3Cl)CC2)c(=O)c2ccccc12`, the “activity change, negative = inhibition” value is -0.862% (inactive).

Regarding `Cc1[nH]c2ccccc2c1/C=C/c1cc[n+](C)cc1`, the “activity change, negative = inhibition” value is -22.4% (inactive).

Regarding `O=C(Nc1nnc(S(=O)(=O)N2CCCCC2)s1)c1cccc(Br)c1`, the “activity change, negative = inhibition” value is 1.82% (inactive).

In the case of `O=C(Nc1nc(-c2cccs2)c(-c2cccs2)s1)C1CCCC1`, the “activity change, negative = inhibition” value was -9.24% (inactive).

As to `COc1ccc(C)cc1-n1nnnc1SCc1cc(=O)n2cc(C)ccc2n1`, the “activity change, negative = inhibition” value is 0.702% (inactive).

As for `COc1ccc(C(=O)/C(=C\c2ccco2)N2C=CC=CC2=C(C#N)C#N)cc1`, the “activity change, negative = inhibition” value was -3.62% (inactive).

As to `O=C(Cn1cnc2ccccc21)Nc1ccc2c(c1)OCCCO2`, the “activity change, negative = inhibition” value was 1.89% (inactive).

As for `COc1ccc(-c2csc(/C(C#N)=C\c3ccc(O)c([N+](=O)[O-])c3)n2)cc1OC`, the “activity change, negative = inhibition” value is -6.65% (inactive).

On to `CSc1cnn(Cc2ccccc2)c(=O)c1SCc1ccccc1`, for which the “activity change, negative = inhibition” value was -0.181% (inactive).

Regarding `O=C(Nc1ccc2oc(-c3ccccc3F)nc2c1)c1ccc2c(c1)OCCO2`, the “activity change, negative = inhibition” value is -11% (inactive).

Take `CCOC(=O)c1cc(C(=O)Nc2sc3c(c2C#N)CCCC3)nn1C`: the “activity change, negative = inhibition” value was 3.84% (inactive).

`CN(C)c1ccc(/C=C/c2cc[n+](C)cc2)cc1`: the “activity change, negative = inhibition” value is -7.72% (inactive).

In the case of `Cc1ccc(OCCSc2ncccn2)c(C)c1`, the “activity change, negative = inhibition” value is 1.66% (inactive).

For `Cc1sc2nc(-c3ccccn3)[nH]c(=O)c2c1-c1ccccc1`, the “activity change, negative = inhibition” value was -1.49% (inactive).

`Cc1ccc(OCc2cc(C(=O)NC3CCCCC3)no2)cn1`: the “activity change, negative = inhibition” value was -0.0859% (inactive).

Consider `COc1cccc(C(=O)Nc2ccc(NC(=O)C3CCCCC3)nc2)c1`, for which the “activity change, negative = inhibition” value was -5.39% (inactive).

With `Cc1ccc(NC(=O)C(C)c2ccc(-c3ccccc3)c(F)c2)cc1` (stereo unspecified), the “activity change, negative = inhibition” value is 0.0015% (inactive).

Regarding `Cc1ccccc1-n1sc2cc(F)ccc2c1=O`, the “activity change, negative = inhibition” value is -7.14% (inactive).

With `COc1ccc(-c2csc(NC(=O)c3ccccc3NS(=O)(=O)c3ccc(C)cc3)n2)cc1`, the “activity change, negative = inhibition” value is -5.21% (inactive).

Consider `Cc1cc(NC(=O)c2cccc(S(=O)(=O)N3CCOCC3)c2)c2ccccc2n1`, for which the “activity change, negative = inhibition” value was 1.33% (inactive).

Turning to `C=CCn1c(SCC(=O)c2cccs2)nc2sc(CC)cc2c1=O`, the “activity change, negative = inhibition” value was -6.19% (inactive).

On to `O=C(c1ccco1)N1CCN(c2ncnc3c2nnn3Cc2ccccc2Cl)CC1`, for which the “activity change, negative = inhibition” value was -8.18% (inactive).

Take `Clc1ccc2c(c1)-c1nnc(Br)n1-c1ccccc1S2`: the “activity change, negative = inhibition” value was 6.35% (inactive).

With `Cc1csc2ncnc(N3CCN(S(=O)(=O)c4cccc(C(F)(F)F)c4)CC3)c12`, the “activity change, negative = inhibition” value was -0.152% (inactive).

Regarding `Cc1ccccc1Oc1cc(-n2ncc(Cl)c(Cl)c2=O)ncn1`, the “activity change, negative = inhibition” value is 7.91% (inactive).

Take `O=C(Cn1nc(Cc2cccnc2)c2ccccc2c1=O)NCC1COc2ccccc2O1` (stereo unspecified): the “activity change, negative = inhibition” value is 5.27% (inactive).
